# According to PubChem BioAssay:
# Target: E3 ubiquitin-protein ligase XIAP (Homo sapiens) (UniProt P98170)
# Experiment: XIAP binders, primary screen, biophysical, small-molecule microarray, fluorescence 635 nm (AID 1181);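 note: score merges 667 nm emission and signal to noise over triplicate slides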
# Conditions: small-molecule microarray binding, higher = more signal
# E3 ubiquitin-protein ligase XIAP (Homo sapiens), sequence (P98170 whole entry, looked up): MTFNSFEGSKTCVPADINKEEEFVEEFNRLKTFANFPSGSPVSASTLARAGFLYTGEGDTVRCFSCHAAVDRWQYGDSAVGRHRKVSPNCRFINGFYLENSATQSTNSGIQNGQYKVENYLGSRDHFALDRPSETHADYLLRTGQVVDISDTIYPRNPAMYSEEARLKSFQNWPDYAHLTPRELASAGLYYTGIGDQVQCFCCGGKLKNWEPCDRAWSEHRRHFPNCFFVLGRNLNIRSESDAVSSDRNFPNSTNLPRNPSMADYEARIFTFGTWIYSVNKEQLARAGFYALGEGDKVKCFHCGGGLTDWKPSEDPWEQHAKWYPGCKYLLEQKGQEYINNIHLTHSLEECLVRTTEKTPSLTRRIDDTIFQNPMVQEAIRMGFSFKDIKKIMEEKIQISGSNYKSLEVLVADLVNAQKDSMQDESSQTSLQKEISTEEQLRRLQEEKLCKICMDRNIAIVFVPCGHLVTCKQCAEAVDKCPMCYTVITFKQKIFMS
row,Structure (SMILES),composite z-score
1,OCCCC1=CC(C2CC2)N(Cc2cccc(OC(F)(F)F)c2)CC1 (stereo not drawn),0.324
2,CCOc1cc(C(O)C2C=CC3C(=O)N(c4ccccc4)C(=O)C3N2Nc2ccc(C(C)C)cc2)ccc1O (stereo not drawn),0.0891
3,CO[C@H]1O[C@H](CO)[C@@H](OC(=O)Nc2ccccc2)[C@@H]2OC(=O)[C@@H](Cc3ccc4ccccc4c3)C/C=C/C[C@H](Cc3ccc4ccccc4c3)C(=O)O[C@@H]12,1.54
4,CCOC(=O)C[C@H]1[C@H](OC(=O)c2ccc(C(=O)c3ccccc3)cc2)[C@@H](NC(=O)Cc2ccc(OC)cc2)c2cc(OCCCO)ccc2N1C(=O)c1ccc2ccccc2n1,0.0801
5,C=CC[C@]1(C(=O)N2CCOCC2)N=C(c2ccc(OCCCO)cc2)O[C@H]1c1ccccc1N=[N+]=[N-],0.179
6,NC(=O)[C@@H]1[C@H]2C(=O)O[C@H](c3ccccc3)[C@H](c3ccccc3)N2[C@H](c2ccc(O)cc2)[C@@]12C(=O)Nc1ccc(C#CC3=CCCCC3)cc12,-0.0696
7,COCCCNC(=O)[C@]1(Cc2ccccc2)N=C(c2ccc(OCCCO)cc2)O[C@@H]1c1ccccc1CN=[N+]=[N-],0.0136
8,CC(C)(C)OC(=O)CC[C@]1(C(N)=O)N=C(c2ccc(OCCCO)cc2)O[C@H]1c1ccccc1,0.12
9,O=C1C2C=CC(C(O)C=Cc3ccc([N+](=O)[O-])cc3)N(Nc3ccccc3F)C2C(=O)N1c1ccccc1 (stereo not drawn),0.0101
10,C=C(CCCC)/C(=C/C[C@@H](OC(C)=O)c1ccccc1OCCO)c1cc(C(=O)OC)ccc1OC,-0.02
11,O=C1C2C=CC(C(O)c3ccc(F)cc3)N(Nc3ccc([N+](=O)[O-])cc3)C2C(=O)N1c1ccccc1 (stereo not drawn),0.135
12,CC(=O)NCCCC[C@@H]1NC(=O)[C@H]2C[C@@H](C(=O)O)[C@@H](c3ccc(O)cc3)N2C1=O,0.5
13,COc1ccc([Si](C)(C)[C@H]2[C@H](CCn3cc([C@H](O)c4ccccc4)nn3)O[C@@]3(C(=O)N(C)c4ccccc43)[C@@H]2C)cc1,0.393
